# In publication PMC5892938, “SARNAclust: Semi-automatic detection of RNA protein binding motifs from immunoprecipitation data”:
# Whole data set: some 11,000 sequences, median “log2 fold change” near 0.00022, cut for the highest 2% near 0.34. The list shows a part of the results.
# Biological target: GST-SBP-SLBP (stem-loop binding protein) (Homo sapiens, UniProt Q14493 1-270)
# Test: targeted RNA Bind-n-Seq; RBNS binding buffer: 25 mM Tris pH 7.5, 150 mM KCl, 3 mM MgCl2, 0.1% Tween, 0.5 mg/mL BSA, 1 mM DTT; 27 nM protein, 750 pM RNA pool; temperature not stated; high values mean tight binding
# Settings: protein: recombinant; tags: N-terminal GST and SBP (pGEX6P1-SBP); structured_RNA
# In short: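 The protein, carrying a GST-SBP tag, was produced in Rosetta(DE3) pLysS E. coli, purified on glutathione, and mixed at 27 nM with 750 pM of a designed RNA oligo pool made by T7 transcription in RBNS binding buffer. RNA that bound was reverse transcribed using a barcoded primer of 10 nucleotides, amplified by PCR and sequenced on a MiSeq with 200-cycle paired-end reads. FLASH joined the reads, HISAT2 aligned them, and they were collapsed by barcode before the binding signal was taken as the DEseq binary-logarithm fold change of read counts for each sequence.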
row,Sequence,binding signal
1,GGUCACGUCUCAAUCAACUCUUCAGAGGGGGGGAAAACCCCUUUGCCCUCAAUUUCAACAGCUCGCAGUCAAG,0.337 ± 0.433 log2 fold change
2,GGUCACGUCUCAAUCAACUCUCCAGAGGGGGGGAAAACCCCUUUGCCCUCCAUUUCAACAGCUCGCAGUCAAG,0.536 ± 0.422 log2 fold change
3,GGUCACGUCUCAAUCAACUCACACGAGGGGGGGAAAACCCCUUUACCCUCAUCCUCAACAGCUCGCAGUCAAG,0.453 ± 0.432 log2 fold change
4,GGUCACGUCUCAAUCAACUCCUACGAGGGGGGGAAAACCCCUUUACCCUCAACCUCAACAGCUCGCAGUCAAG,0.619 ± 0.434 log2 fold change
5,GGUCACGUCUCAAUCAACUCCUACGAGGGGGGGAAAACCCCUUUACCCUCAAAUUCAACAGCUCGCAGUCAAG,0.442 ± 0.411 log2 fold change
6,GGUCACGUCUCAAUCAACUCCUACGAGGGGGGGAAAACCCCUUUACCCUCAUCAUCAACAGCUCGCAGUCAAG,0.348 ± 0.402 log2 fold change
7,GGUCACGUCUCAAUCAACUCCUACGAGGGGGGGAAAACCCCUUUACCCUCAUAAUCAACAGCUCGCAGUCAAG,0.382 ± 0.421 log2 fold change
8,GGUCACGUCUCAAUCAACUCAUUCCCAGGAGUUUACUCCUGUAAUUUCAACAGCUCGCAGUCAAG,0.331 ± 0.233 log2 fold change
9,GGUCACGUCUCAAUCAACUCAUCUUCAGGAGUUUGCUCCUGCAAUCUCAACAGCUCGCAGUCAAG,0.328 ± 0.197 log2 fold change
10,GGUCACGUCUCAAUCAACUCAUGUCCAGGAGUUUACUCCUGCAAUCUCAACAGCUCGCAGUCAAG,0.371 ± 0.281 log2 fold change
11,GGUCACGUCUCAAUCAACUCAGGUCCAGGAGUUUACUCCUGCAAAUUCAACAGCUCGCAGUCAAG,0.356 ± 0.313 log2 fold change
12,GGUCACGUCUCAAUCAACUCAACUCCAGGAGUUUACUCCUGUAAUCUCAACAGCUCGCAGUCAAG,0.456 ± 0.227 log2 fold change
13,GGUCACGUCUCAAUCAACUCUAGUCCAGGAGUUUACUCCUGUUUAUUCAACAGCUCGCAGUCAAG,0.313 ± 0.255 log2 fold change
14,GGUCACGUCUCAAUCAACUCAAUCUCAGGAGUUUACUCCUGCAAAGUCAACAGCUCGCAGUCAAG,0.321 ± 0.217 log2 fold change
15,GGUCACGUCUCAAUCAACUCAUCGCCAGGAGUUUACUCCUGCUAAUUCAACAGCUCGCAGUCAAG,0.301 ± 0.286 log2 fold change
16,GGUCACGUCUCAAUCAACUCAAUUCCAGGAGUUUCCUCCUGCAUUUUCAACAGCUCGCAGUCAAG,0.321 ± 0.19 log2 fold change
17,GGUCACGUCUCAAUCAACUCAGGUCCAGGAGUUUACUCCUGCAAUUUCAACAGCUCGCAGUCAAG,0.516 ± 0.297 log2 fold change
18,GGUCACGUCUCAAUCAACUCAUCUCCAGGAGUUUCCUCCUGCAUACUCAACAGCUCGCAGUCAAG,0.323 ± 0.222 log2 fold change
19,GGUCACGUCUCAAUCAACUCUUCCCCAGGAGUUUACUCCUGCAUUUUCAACAGCUCGCAGUCAAG,0.302 ± 0.227 log2 fold change

row,Sequence,binding signal
1,GGUCACGUCUCAAUCAACUCAAGUCCAGGAGUUUUCUCCUGCAAAGUCAACAGCUCGCAGUCAAG,0.447 ± 0.258 log2 fold change
2,GGUCACGUCUCAAUCAACUCAAUCCCAGGAGUUUUCUCCUGCAAUGUCAACAGCUCGCAGUCAAG,0.317 ± 0.214 log2 fold change
3,GGUCACGUCUCAAUCAACUCUUCGCCCAGGGAAAGCCCUGGUUAUUUCAACAGCUCGCAGUCAAG,0.464 ± 0.319 log2 fold change
4,GGUCACGUCUCAAUCAACUCUUCUCCCAGGGAAAGCCCUGGCAAUUUCAACAGCUCGCAGUCAAG,0.428 ± 0.307 log2 fold change
5,GGUCACGUCUCAAUCAACUCUUCUCCCAGGGAAACCCCUGGUUAUUUCAACAGCUCGCAGUCAAG,0.372 ± 0.273 log2 fold change
6,GGUCACGUCUCAAUCAACUCUUCUCCCAGGGAAAGCCCUGGUUAACUCAACAGCUCGCAGUCAAG,0.335 ± 0.269 log2 fold change
7,GGUCACGUCUCAAUCAACUCUAUCUCCAGGGAAAUCCCUGGCAAUGUCAACAGCUCGCAGUCAAG,0.418 ± 0.298 log2 fold change
8,GGUCACGUCUCAAUCAACUCAAUCUCCAGGGAAAACCCUGGCAAUGUCAACAGCUCGCAGUCAAG,0.578 ± 0.314 log2 fold change
9,GGUCACGUCUCAAUCAACUCAGUCUCCAGGGAAAUCCCUGGUAUUUUCAACAGCUCGCAGUCAAG,0.347 ± 0.308 log2 fold change
10,GGUCACGUCUCAAUCAACUCAAUCUCCAGGGAAAGCCCUGGCAAUGUCAACAGCUCGCAGUCAAG,0.309 ± 0.299 log2 fold change
11,GGUCACGUCUCAAUCAACUCAGUCUCCAGGGAAAUCCCUGGCAAUCUCAACAGCUCGCAGUCAAG,0.4 ± 0.338 log2 fold change
12,GGUCACGUCUCAAUCAACUCUAUCUCCAGGGAAAUCCCUGGUAAACUCAACAGCUCGCAGUCAAG,0.306 ± 0.25 log2 fold change
13,GGUCACGUCUCAAUCAACUCUUUCUCCAGGGAAAUCCCUGGCUAUCUCAACAGCUCGCAGUCAAG,0.375 ± 0.236 log2 fold change
14,GGUCACGUCUCAAUCAACUCAUUCCCCAGGGAAACCCCUGGCUAACUCAACAGCUCGCAGUCAAG,0.341 ± 0.323 log2 fold change
15,GGUCACGUCUCAAUCAACUCUUCCCCCAGGGAAACCCCUGGCUAAUUCAACAGCUCGCAGUCAAG,0.313 ± 0.254 log2 fold change
16,GGUCACGUCUCAAUCAACUCAUUCGCCAGGGAAACCCCUGGGUAUUUCAACAGCUCGCAGUCAAG,0.329 ± 0.31 log2 fold change
17,GGUCACGUCUCAAUCAACUCAUCUUCCAGGGAAAACCCUGGCUAAUUCAACAGCUCGCAGUCAAG,0.36 ± 0.265 log2 fold change
18,GGUCACGUCUCAAUCAACUCAUUUUCCAGGGAAACCCCUGGCUAAUUCAACAGCUCGCAGUCAAG,0.348 ± 0.267 log2 fold change
19,GGUCACGUCUCAAUCAACUCAUACGAGGGGGGGAAAACCCCUUUACCCUCAAUAUCAACAGCUCGCAGUCAAG,0.313 ± 0.436 log2 fold change

row,Sequence,binding signal
1,GGUCACGUCUCAAUCAACUCAUACGAGGGGGGGAAAACCCCUUUACCCUCAAAUUCAACAGCUCGCAGUCAAG,0.598 ± 0.45 log2 fold change
2,GGUCACGUCUCAAUCAACUCAUACGAGGGGGGGAAAACCCCUUUACCCUCAAACUCAACAGCUCGCAGUCAAG,0.382 ± 0.399 log2 fold change
3,GGUCACGUCUCAAUCAACUCGCAAGAGGGGGGGAAAACCCCUUUACCCUCACAAUCAACAGCUCGCAGUCAAG,0.536 ± 0.414 log2 fold change
4,GGUCACGUCUCAAUCAACUCAUAAGAGGGGGGGAAAACCCCUUUACCCUCACACUCAACAGCUCGCAGUCAAG,0.455 ± 0.444 log2 fold change
5,GGUCACGUCUCAAUCAACUCACAAGAGGGGGGGAAAACCCCUUUACCCUCACUCUCAACAGCUCGCAGUCAAG,0.304 ± 0.385 log2 fold change
6,GGUCACGUCUCAAUCAACUCACAAGAGGGGGGGAAAACCCCUUUACCCUCGUCCUCAACAGCUCGCAGUCAAG,0.385 ± 0.429 log2 fold change
7,GGUCACGUCUCAAUCAACUCAAUCCCAGGAGUUUGCUCCUGCAUAUUCAACAGCUCGCAGUCAAG,0.355 ± 0.208 log2 fold change
8,GGUCACGUCUCAAUCAACUCAAUCCCAGGAGUUUCCUCCUGUUUUUUCAACAGCUCGCAGUCAAG,0.312 ± 0.215 log2 fold change
9,GGUCACGUCUCAAUCAACUCAUCCUCAGGAGUUUCCUCCUGCAAACUCAACAGCUCGCAGUCAAG,0.314 ± 0.204 log2 fold change
10,GGUCACGUCUCAAUCAACUCAGUCUCAGGAGUUUCCUCCUGCUAUUUCAACAGCUCGCAGUCAAG,0.343 ± 0.24 log2 fold change
11,GGUCACGUCUCAAUCAACUCAUCCGCAGGAGUUUCCUCCUGGUAUUUCAACAGCUCGCAGUCAAG,0.483 ± 0.25 log2 fold change
12,GGUCACGUCUCAAUCAACUCUUUCUCAGGAGUUUCCUCCUGCAUUUUCAACAGCUCGCAGUCAAG,0.312 ± 0.164 log2 fold change
13,GGUCACGUCUCAAUCAACUCAAUCUCAGGAGUUUUCUCCUGCUAUUUCAACAGCUCGCAGUCAAG,0.339 ± 0.222 log2 fold change
14,GGUCACGUCUCAAUCAACUCAUCUCCAGGAGUUUCCUCCUGCUUUUUCAACAGCUCGCAGUCAAG,0.328 ± 0.198 log2 fold change
15,GGUCACGUCUCAAUCAACUCAGUCCCAGGAGUUUUCUCCUGCUAAUUCAACAGCUCGCAGUCAAG,0.335 ± 0.235 log2 fold change
16,GGUCACGUCUCAAUCAACUCAGUCCCAGGAGUUUCCUCCUGUAAAUUCAACAGCUCGCAGUCAAG,0.371 ± 0.28 log2 fold change
17,GGUCACGUCUCAAUCAACUCAUCCCCAGGAGUUUGCUCCUGCAUUCUCAACAGCUCGCAGUCAAG,0.306 ± 0.225 log2 fold change
18,GGUCACGUCUCAAUCAACUCAUCCUCAGGAGUUUGCUCCUGCAUAUUCAACAGCUCGCAGUCAAG,0.313 ± 0.205 log2 fold change
